Hits are enriched below; roughly 3.2% of the tested compounds scored in any of these assays.
LGR2 antag = inhibitors of bursicon-induced Drosophila LGR2 receptor cAMP signaling; HEK293 LGR2, CRE-luciferase, bursicon-stimulated, 4 h; inhibition, % at 9.99 µM; 380,000 compounds, 0.35% hits;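 active = drop in luminescence signal, shown as inhibition above about 50% in the replicate tests, limit read from the data, passing the limit was not always enough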;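 also: agonist challenge used bursicon conditioned medium at about half maximal strength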
PAX8 inh HTS = inhibitors of PAX8 transcriptional activity in RMG-I cells; RMG-I TPO-luciferase reporter, SteadyGlo, 24 h; inhibition, % at 12.6 µM; AID 652154; 360,000 compounds, 1.2% hits;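 active = mean replicate inhibition at least 60% with every replicate also reaching 60%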;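 also: luciferase light reporting Pax8 driven TPO promoter activity; plate controls were median of neutral control wells for no effect and mitoxantrone controls for full effect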
LMP1 NFkB inh = inhibitors of Epstein-Barr LMP1-induced NF-kappaB reporter; LMP1-induced NF-kappaB luciferase reporter cells, luminescence; inhibition, % at 12.5 µM; 350,000 compounds, 0.69% hits; in the data active = inhibition above about 41%;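 also: 0% = neutral control wells and 100% = reference inhibitor control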
TWEAK-Fn14 inh = inhibitors of TWEAK-Fn14 interaction signaling; 360,000 compounds, 2% hits; AID 1159606; TWEAK-stimulated Fn14 reporter cells, luciferase luminescence, 8 h; inhibition, % at 10 µM; in the data active = inhibition above about 50%
EWS-Fli inh = inhibitors of EWS/Fli oncoprotein transcriptional activity; A673 NR0B1-luciferase reporter, viability-normalised; inhibition, % at 12.6 µM; 350,000 compounds, 0.67% hits; AID 651661;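 active = mean inhibition of at least 50% after viability correction, with every replicate also passing that limit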;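 also: firefly luciferase signal divided by Alamar Blue viability fluorescence both relative to DMSO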
TROY signal inh = TROY signaling inhibition; inhibition, % at 10 µM; Q293 LMP1-TROYcd NF-kB luciferase reporter, 4 h; AID 1347056; 360,000 compounds, 0.98% hits;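 active = compounds whose plate-normalised and pattern-corrected inhibition of the luciferase reporter signal at the single screening dose is 50% or more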
DNA binding = DNA binding small molecules | shares compounds with EWS-Fli inh | salmon sperm DNA acridine orange fluorescence polarization | AC35, µM (highest dose often 68 µM), for the others: top-dose activity change, negative = DNA binding | 640 compounds, 2% hits;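 active = fitted curve reaches a 35% signal fall AC35 below twice the sample's top valid tested dose, actives reach about 48 µM in these data; inactive = the rest, including activity in the rising direction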;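 also: lower polarization ratio signals compound binding to DNA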
Active calls of the source: *; nt = no result given; ! = not confirmed by another sample.

SMILES	LGR2 antag	PAX8 inh HTS	LMP1 NFkB inh	TWEAK-Fn14 inh	EWS-Fli inh	TROY signal inh	DNA binding
COc1ccc(NC(=O)N(C)[C@H]2C[C@H]3c4[nH]c5ccccc5c4CCN3C(=O)[C@H]2CO)cc1	-16	-8	-15	24	53*	-22	-5%
O=S(=O)(NCc1ccccc1)c1ccc(Cl)cc1	nt	-11	-6	-3	nt	1	nt
COc1ccccc1NS(=O)(=O)c1cc(NC(=O)c2cc3ccccc3oc2=O)ccc1C	-15	-5	0	-20	82*	-26	17%
C=C1C(=O)O[C@H]2[C@H]1[C@H](OC(=O)/C(C)=C\C)C[C@]1(CO1)[C@@H]1[C@H](OC(C)=O)C=C(C)[C@]21O	6	16	-7	16	-3	11	nt
C[C@@H]1CCCCO[C@@H](CN(C)CC2CCCCC2)[C@@H](C)CN([C@H](C)CO)C(=O)c2cc(NC(=O)Cc3ccccc3)ccc2O1	-9	-24	nt	nt	-7	nt	nt
CNC[C@@H]1Oc2c(NC(=O)Nc3ccccc3)cccc2C(=O)N([C@@H](C)CO)C[C@H]1C	1	1	-2	11	-1	-6	nt
CCCCCCCCCCCCCCCCn1cc[n+](C)c1	nt	99*	5	78*	73*	42	-17%
C[C@H](CO)N1C[C@H](C)[C@H](CN(C)C(=O)Nc2ccccc2)Oc2ccc(NS(=O)(=O)c3ccc(F)cc3)cc2C1=O	3	nt	nt	nt	-5	nt	nt
Cc1ccc(S(=O)(=O)N2CCOCC2)cc1C(=O)Nc1nc(-c2ccccn2)cs1	8	51	15	14	-1	1	nt
Cc1cc(C)c2sc(NNC(=O)c3ccc(S(=O)(=O)N4CCc5ccccc5C4)cc3)nc2c1	nt	99*	49*	16	54*	15	-5%
COc1ccc(CN(C)C[C@@H]2OCCCC[C@H](C)Oc3ccc(NC(=O)Nc4ccc(F)cc4)cc3C(=O)N([C@H](C)CO)C[C@@H]2C)cc1	12	54	nt	nt	-5	nt	nt
Cc1ccc(C(CC(=O)O)Nc2nc(N3CCOCC3)nc(N3CCOCC3)n2)cc1 (configuration not stated)	-4	-8	4	-5	65*	-9	-4%
O=C(Cc1ccc(Cl)cc1)Nc1ncc([N+](=O)[O-])s1	-91	-100	-12	-11	-31	37	nt
O=c1cc(CN2CCN(Cc3ccccc3)CC2)c2ccc(O)c(O)c2o1	-1	29	9	-19	52*	-6	-5%
CCOC(=O)N1C2=NC(C(=O)OC)=C(C(=O)OC)[C@@H]3N(C)c4ccc(OC)cc4[C@]23C[C@H]1C(=O)OC	3	-1	0	-1	4	-7	nt
CCc1ccc(Cn2ncc3c(C(=O)O)cc(C)nc32)cc1	-12	-5	3	11	75*	4	10%
C[C@@H]1CN([C@H](C)CO)C(=O)c2cc(C#CCN(C)C)cnc2O[C@@H]1CN(C)C(=O)NC1CCCCC1	7	-15	nt	nt	-1	nt	nt
Cc1noc(C)c1NC(=O)N(C)C[C@@H]1Oc2c(NS(=O)(=O)c3cccs3)cccc2C(=O)N([C@@H](C)CO)C[C@@H]1C	0	nt	nt	nt	-10	nt	nt
COc1ccc(/C=C(/C(=O)c2cccs2)N2C=CC=CC2=C(C#N)C#N)cc1	nt	-8	0	34	79*	40	2%
c1ccc(Nc2nnc(-c3ccc4c(c3)OCO4)o2)cc1	92*	48	nt	nt	79*	nt	3%
CSCCOC(=O)C1=C(C)NC(=O)NC1c1ccc2c(c1)OCO2 (configuration not stated)	-3	17	2	-6	13	8	nt
COc1ccc(-c2ccc(C3[C@@H]4CN(S(=O)(=O)c5cccc(C)c5)C[C@H]3N4)cc2)cc1 (some centres not stated)	-25	-4	nt	nt	-5	nt	nt
O=c1oc2cc(O)ccc2s1	nt	-8	13	9	60*	0	-3%
CC(C)c1ccccc1NC(=O)COC(=O)CCN1C(=O)/C(=C\C=C\c2ccccc2)SC1=S	-3	26	10	72*	62*	35	-10%
C=C1C(=O)OC2C1CCC(C)C1C=CC(=O)C12C (configuration not stated)	0	75*	-82	48	56*	2	7%
SMILES	LGR2 antag	PAX8 inh HTS	LMP1 NFkB inh	TWEAK-Fn14 inh	EWS-Fli inh	TROY signal inh	DNA binding
C[C@H](CO)N1C[C@H](C)[C@H](CN(C)S(=O)(=O)c2cn(C)cn2)Oc2c(NC(=O)c3nc4ccccc4s3)cccc2C1=O	13	nt	nt	nt	5	nt	nt
CN(C)CCN(C(=O)c1cc(Cl)sc1Cl)c1nc2ccc(F)cc2s1	-23	-28	-13	-35	-19	-28	nt
C[C@@H]1CN([C@@H](C)CO)C(=O)c2cccc(NC(=O)Nc3cccc4ccccc34)c2O[C@@H]1CN(C)Cc1ccc(C(=O)Nc2ccccc2N)cc1	2	40	nt	nt	54*	nt	2%
CC1(C(=O)NCc2ccco2)Cc2c(-c3cccc(C(N)=O)c3)ccnc2O1 (configuration not stated)	-20	nt	nt	28	53*	-1	-11%
CN1[C@H](C(=O)NCc2ccccn2)[C@@H](CO)[C@@H]2Cn3c(ccc(-c4ccc(F)cc4)c3=O)[C@@H]21	29	-4	nt	nt	-2	nt	nt
CC(C)NC(=O)N(C)C[C@@H]1Oc2cc(C#Cc3ccc(F)cc3)ccc2S(=O)(=O)N([C@H](C)CO)C[C@H]1C	18	nt	nt	nt	56*	nt	-9%
COc1ccc(S(=O)(=O)N(C)C[C@@H]2Oc3ccc(NC(=O)Nc4ccc(F)cc4)cc3CC(=O)N([C@@H](C)CO)C[C@@H]2C)cc1	-5	30	nt	nt	-3	nt	nt
CCCc1nc2ccc(NC(=O)c3cccs3)cc2c(=O)n1Cc1ccc(Cl)cc1	-9	-5	9	18	-10	-9	nt
C[C@@H]1CCCCO[C@@H](CN(C)Cc2ccccc2)[C@H](C)CN([C@@H](C)CO)C(=O)c2cc(NC(=O)CCC(F)(F)F)ccc2O1	2	4	nt	nt	6	nt	nt
C[C@@H]1CN([C@@H](C)CO)C(=O)c2cc(NS(C)(=O)=O)ccc2O[C@@H]1CN(C)CC1CC1	1	nt	nt	nt	nt	nt	nt
COc1ccc(C=C2C(=O)c3ccccc3C2=O)cc1O	-21	5	-8	-9	4	43	nt
CCOc1cc2[nH]c(=S)n(Cc3ccc(C(=O)NCCN(CC)CC)cc3)c(=O)c2cc1OCC	-11	-33	0	-4	58*	1	3%
